HCV inhibitor: HCV inhibition. Potency, µM (titrated, usually from 41.8 µM), most hits filed as inhibitors. Huh7.5.1 HCVcc-Cre infection, luciferase reporter, 44 h. AID 651820. 3.4% of 340,000 active
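Cells seeded at 1,000/well and cultured 4 h, then compounds added followed by HCVcc-Cre virus (~0.5 moi). After 44 h further culture, luciferase substrate was added, plates held 15 min at room temperature, and luminescence read for 15 sec.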
Lassa entry inh: inhibitors of Lassa virus binding or cell entry; Lassa virus pseudotype entry inhibition, cell reporter; Potency, µM (titrated, usually from 37.9 µM), hits mostly inhibitors; 1.2% of 300,000 active; AID 540256; calls by dose curve; tested in HEK293 cells; also: nearly all actives have a fitted effect of over 50% in size
FMDV antiviral: blocks foot and mouth disease virus | FMDV antiviral cell-based qHTS | Potency, µM (highest dose often 57.9 µM), usual class: inhibitors | 1.2% of 410,000 active | AID 1159524; calls by dose curve; tested in HEK293T cells; also: read-out not given here; nearly all actives have a fitted effect of over 45% in size
RE007 growth inh: less growth of the S. pombe RE007 Vpr strain | AID 651644 | S. pombe RE007 Vpr strain, BacTiter-Glo ATP luminescence, 24 h | Potency, µM (top dose mostly 92.2 µM), usual class: inhibitors | 0.21% of 360,000 active; active = well fitted falling curve with a large enough effect; inconclusive = small, poorly fitted or top-dose-only effect; inactive = no such curve, though single readings can be large or run the other way; also: nearly all actives have a fitted effect of over 50% in size
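Fission yeast RE007 carrying one integrated HIV-1 vpr copy, seeded at OD 0.01 in PMG+AL medium with 23 nL pinned compound. Grown 24 h at 30 degrees; viability read by BacTiter-Glo luminescence after 5 min.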
Marburg entry inh: inhibitors of Marburg virus binding or cell entry; Marburg virus pseudotyped entry inhibition, cell reporter; Potency, µM (highest dose often 37.8 µM), actives largely listed as inhibitors; 1.8% of 300,000 active; calls by dose curve; tested in HEK293 cells
Sm TGR inh: inhibitors of Schistosoma mansoni thioredoxin glutathione reductase; 3% of 360,000 active; purified TGR, DTNB reduction, TNB absorbance 405 nm; Potency, µM (titrated, usually from 114 µM), hits mostly inhibitors; also: nearly all actives have a fitted effect of over 60% in size
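TGR 20 nM + NADPH 100 uM (dispensed conc.), cpd preinc 15 min RT; start with NADPH (500 uM addition) then DTNB (15 mM addition). Kinetic TNB absorbance, 405 nm filter. Four-parameter Hill fit across titration.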
Hits are given with their value; 0 = inactive; ? = inconclusive; - = not tested or not shown; ! = a repeat was not active; [ ] = remark or other dose. The list is not random: actives were taken first. Their share in the collection is about 7.2%. Unless noted, calls follow the shape of the dose curve; as a rule, active = well fitted curve in the direction sought with a large enough effect; inconclusive = small, poorly fitted or top-dose-only effect, or another doubt; inactive = no such curve, though single readings can be large; an effect the other way counts as inactive or inconclusive.

SMILES	HCV inhibitor	Lassa entry inh	FMDV antiviral	RE007 growth inh	Marburg entry inh	Sm TGR inh
CN(C)CC[C@H](c1ccc(Br)cc1)c1ccccn1	-	-	-	-	8.9µM!	-
CNc1ncnc2c1ncn2[C@H]1C[C@H](O)[C@@H](CO)O1	-	-	0	-	-	-
O=C1NC(Cc2ccc(O)cc2)c2nc3cc(F)ccc3c(=O)n2-c2cc(Cl)ccc21 (configuration not stated)	0	-	-	-	-	-
O=C(NCc1ccc2c(c1)OCO2)c1nc(S(=O)(=O)Cc2ccccc2F)ncc1Cl	0	-	22µM	0	-	25µM
O=c1c2c3nc4ccccc4nc3n(/N=C/c3ccco3)c2ncn1CCC1=CCCCC1	?	0	-	0	?	13µM
CN(Cc1ccccc1)C1CC(=O)N(c2ccc(C(=O)O)cc2)C1=O (configuration not stated)	0	0	0	0	0	20µM
COc1ccc(N(C)C(=O)NCc2noc3ccc(C)cc23)c(OC)c1	-	0	0	-	-	0
C/C(=N\Nc1nncc2ccccc12)c1ccc(C(C)(C)C)cc1	2.51µM	?	0	0	?	0
CCOc1cccc(CC(=O)NCc2ccc3c(c2)CCN3C(=O)c2cccc(C)c2)c1OCC	-	11µM	14µM	-	?	0
Clc1ccc(CN2CCCCCCC2)cc1Cl	0	0	0	?	0	0
Cc1cc(Nc2ccccc2)nc(N2CCOCC2)n1	10µM	0	0	0	?	0
CN(C)Cc1cc(OCc2ccccc2)cc(CN(C)C)c1O	-	-	0	0	-	-
Cc1ccnc2c1ccc1c(C)ccnc12	5.6µM	-	0	?	-	?
Cc1cc(C(=O)NC2CCCc3c2cnn3-c2cccc(C)c2C)no1 (configuration not stated)	11µM	?	0	0	?	0
COc1cc(CN2CCN(C(=O)CC(C)C)CC2)cc(OC)c1OC	0	0	0	0	0	0
O=C(c1cc2cc(Cl)ccc2[nH]1)N1CCN(C(=O)c2ccco2)CC1	0	-	0	0	-	15.8µM
CCOC(=O)Cc1csc(NC(=O)CSc2ncnc3c2cnn3-c2ccc(OC)cc2)n1	?	2µM	22µM	0	?	0
Oc1c(CN2CCOCC2)cc(COCc2ccccc2)c2cccnc12	?	?	0	0	?	45µM
CCOC(=O)c1cnc2c(cnn2CC)c1NN=C(C)C	-	0	0	-	?	-
O=C1NC(=O)N(c2ccccc2)C(=O)/C1=C\c1ccc([N+](=O)[O-])s1	0	0	0	?	0	10µM
C=CCOc1ccc(C2C3=C(CCCC3=O)N(CC(=O)O)C3=C2C(=O)CCC3)cc1OCC	0	?	0	0	?	45µM
CC(=O)c1ccc(-c2ccc3c4c(ccc3c2)OC(CNC(=O)[C@@H]2CCCN2C(C)=O)C4)s1 (some centres not stated)	-	-	0	-	-	-
CCOC(=O)c1ccc(NC(=O)CSc2nc3cccnc3n2C)cc1	?	0	16µM	0	?	0
CCOc1ccccc1NC(=O)N1CCc2cc(S(=O)(=O)N3CCC(C)CC3)ccc21	-	0	0	-	0	0
Oc1ccc(Cl)cc1C1=NNC(c2cc(Br)cc3c2OCOC3)C1 (configuration not stated)	0	?	0	0	?	25µM
SMILES	HCV inhibitor	Lassa entry inh	FMDV antiviral	RE007 growth inh	Marburg entry inh	Sm TGR inh
Cc1ccccc1-c1cc(-c2ccccc2O)n[nH]1	7.1µM	0	0	?	0	0
Cc1cnc(C2OCCO2)c2cccc(N)c12	-	-	0	0	-	-
COc1ccc(N2CCN(S(=O)(=O)c3ccc4c(c3)NC(=O)CC(=O)N4)CC2)cc1	0	-	0	0	-	11µM
Cc1ccc(-n2nc3c(N4CCC(C(=O)NCc5ccccc5Cl)CC4)nnc(C)c3c2C)cc1	-	0	?	-	-	0
CCOC(=O)Cn1nnnc1C(CC)N(Cc1cccs1)Cc1cc2cc(C)ccc2[nH]c1=O (configuration not stated)	0	?	0	0	15.8µM	0
Cc1ccccc1Cn1c(=O)n(Cc2ccco2)c(=O)c2sc3ccccc3c21	-	0	0	-	?	?
COC1=CC2C(=O)C(C1=O)[C@H](c1ccccc1)[C@H]2C (some centres not stated)	-	-	-	-	0	-
O=C(c1ccco1)[C@@H]1[C@@H]2C(=O)N(c3ccc(F)cc3)C(=O)[C@@H]2C2c3ccccc3C=CN21 (some centres not stated)	-	-	-	-	-	22.4µM
CC(C)CN(CCNC(=O)c1cc(-c2cccs2)nc2ccccc12)CC(C)C	-	0	0	-	0	0
Cc1nc2scc(-c3ccccc3)c2c(=O)n1N=C1C=CC(=O)C=C1	?	0	28µM	0	?	0
O=C(CCN1C(=O)C2CCCCC2C1=O)N1CCN(S(=O)(=O)c2cccc(F)c2)CC1 (configuration not stated)	0	0	0	0	0	56µM
O=C(c1cccc(F)c1)N1CCC[C@@]2(CCN(c3ncccn3)C2)C1	-	-	0	-	-	-
O=C(NC1CC(=O)N(c2cccc(F)c2)C1)c1ccc(S(=O)(=O)N2CCOCC2)cc1 (configuration not stated)	-	0	0	-	-	0
COc1ccc(OC)c(-c2noc(CSc3nnc(Cc4ccccc4)n3-c3cccc(C)c3)n2)c1	-	?	0	-	0	0
COC(=O)C1C[C@@]23C(=NN=C(SC)C2N(C)c2ccc(OC)cc23)N1C(C)=O (some centres not stated)	-	?	-	-	0	-
CC(=O)Nc1ccc(CN2CCc3c([nH]c4ccccc34)C2c2ccccn2)cc1 (configuration not stated)	0	0	0	0	?	0
N#CCCS(=O)(=O)c1nnnn1-c1ccccc1	-	-	-	-	0	7.08µM
CCNC(=O)OC1CNC(C#Cc2cc3ncnc(Nc4ccc(OCc5cccc(F)c5)c(Cl)c4)c3s2)C1 (configuration not stated)	-	7.9µM	-	-	-	-
COc1cccc(N2CCN(S(=O)(=O)c3ccc4ccccc4c3)CC2)c1	22µM	?	0	0	?	0
Cc1ccc(-c2csc(NC(=O)C3=NN(c4ccccc4)C(=O)CC3)n2)cc1	?	?	28µM	0	?	0
O=C(/C=C/c1ccco1)N/C(=C\c1ccco1)C(=O)NCCc1nc2ccccc2[nH]1	0	0	0	0	0	15.8µM
Cc1ccccc1C(=O)Nc1ccc2nc(SCC(=O)N(C)c3ccccc3)sc2c1	-	?	0	-	0	0
Cc1ccc(-c2nc3ccccc3[nH]2)cc1NC(=O)/C=C/c1ccco1	-	0	0	0	?	20µM
CCOC(=O)CNc1ccc2c(c1)OCO2	?	0	0	0	0	50µM
CC(C)c1ccc(N2C(=O)N(Cc3ccccc3Cl)c3ccccc3S2(=O)=O)cc1	-	0	0	-	-	0
COc1ccc(OC)c(N2C(=O)NC(=O)/C(=C\c3ccc([N+](=O)[O-])s3)C2=O)c1	?	0	0	?	?	11µM
Cc1nnc(CN(C)C(=O)c2cc(COc3ccc(F)cc3Cl)on2)o1	0	0	0	0	?	0
